{
  "source": "PubChem BioAssay (NCATS)",
  "key": {"[1]": {"experiment": "Primary qHTS for small molecule stabilizers of the endoplasmic reticulum resident proteome: Secreted ER Calcium Modulated Protein (SERCaMP) assay (AID 1508630)", "summary_of_the_method": "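GLuc-SERCaMP-expressing SH-SY5Y cells, pretreated 16 h with compound, are challenged with thapsigargin to empty ER calcium stores; after 4 h, coelenterazine is added directly to the medium and luminescence is imaged.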"}, "[2]": {"target": "Cytochrome P450 1A2 (Homo sapiens) (UniProt P05177)", "sequence (P05177 whole entry, looked up)": "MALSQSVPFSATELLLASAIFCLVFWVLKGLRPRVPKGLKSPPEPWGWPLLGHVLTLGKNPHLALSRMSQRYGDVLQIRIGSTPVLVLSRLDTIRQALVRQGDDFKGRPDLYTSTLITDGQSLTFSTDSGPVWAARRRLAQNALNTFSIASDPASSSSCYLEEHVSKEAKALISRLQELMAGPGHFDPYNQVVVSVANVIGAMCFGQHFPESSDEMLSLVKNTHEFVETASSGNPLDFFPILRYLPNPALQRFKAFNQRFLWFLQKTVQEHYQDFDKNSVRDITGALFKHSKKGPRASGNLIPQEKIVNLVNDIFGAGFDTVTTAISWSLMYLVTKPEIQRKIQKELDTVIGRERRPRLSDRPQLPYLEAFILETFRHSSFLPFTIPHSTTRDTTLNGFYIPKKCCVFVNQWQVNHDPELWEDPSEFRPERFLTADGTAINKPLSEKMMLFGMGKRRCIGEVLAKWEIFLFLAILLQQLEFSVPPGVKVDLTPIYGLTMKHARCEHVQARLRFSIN", "experiment": "p450-cyp1a2 (AID 410; calls by dose curve)", "summary_of_the_method": "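Human CYP1A2 (20nM) demethylated Luciferin-ME at its Km (100uM) in 100mM KPO4. After 10 min compound preincubation, NADPH regeneration ran the reaction 60 min at room temperature. Luciferin was read by luminescence, normalized to 57 uM furafylline.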"}, "[3]": {"target": "Glucocorticoid receptor (Homo sapiens) (UniProt P04150)", "sequence (P04150 whole entry, looked up, the tested form may be a part)": "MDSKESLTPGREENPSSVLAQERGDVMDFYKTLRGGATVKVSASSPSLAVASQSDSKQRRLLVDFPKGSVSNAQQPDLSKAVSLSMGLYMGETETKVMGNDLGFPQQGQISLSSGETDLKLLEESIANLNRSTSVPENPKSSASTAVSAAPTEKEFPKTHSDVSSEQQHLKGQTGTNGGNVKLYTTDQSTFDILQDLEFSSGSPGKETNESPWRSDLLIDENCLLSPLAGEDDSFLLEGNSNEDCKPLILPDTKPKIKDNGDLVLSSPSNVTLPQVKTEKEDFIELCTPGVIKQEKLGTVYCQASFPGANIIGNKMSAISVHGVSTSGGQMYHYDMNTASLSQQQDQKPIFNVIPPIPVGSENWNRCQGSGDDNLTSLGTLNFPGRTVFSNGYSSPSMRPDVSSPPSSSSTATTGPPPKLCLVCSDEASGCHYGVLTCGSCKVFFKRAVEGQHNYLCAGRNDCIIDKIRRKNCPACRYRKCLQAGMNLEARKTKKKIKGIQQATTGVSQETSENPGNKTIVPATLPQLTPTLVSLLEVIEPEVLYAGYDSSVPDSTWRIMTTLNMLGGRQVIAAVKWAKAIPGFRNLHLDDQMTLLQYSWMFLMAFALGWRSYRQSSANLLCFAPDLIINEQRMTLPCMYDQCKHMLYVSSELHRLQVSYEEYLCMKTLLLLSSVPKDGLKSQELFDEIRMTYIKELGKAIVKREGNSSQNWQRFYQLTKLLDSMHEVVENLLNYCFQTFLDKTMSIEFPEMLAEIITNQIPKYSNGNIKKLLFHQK", "experiment": "GR-GFP Redistribution (AID 450;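 active means compounds whose dose series gives a full or clear partial fitted curve of increased nuclear translocation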; further: potency means the concentration at half of the fitted maximal effect)", "details": "U2OS GR-GFP nuclear translocation, laser cytometry, 2 h"}, "[4]": {"target": "3',5'-cyclic-AMP phosphodiesterase 4B (Homo sapiens) (UniProt Q07343)", "sequence (Q07343 whole entry, looked up)": "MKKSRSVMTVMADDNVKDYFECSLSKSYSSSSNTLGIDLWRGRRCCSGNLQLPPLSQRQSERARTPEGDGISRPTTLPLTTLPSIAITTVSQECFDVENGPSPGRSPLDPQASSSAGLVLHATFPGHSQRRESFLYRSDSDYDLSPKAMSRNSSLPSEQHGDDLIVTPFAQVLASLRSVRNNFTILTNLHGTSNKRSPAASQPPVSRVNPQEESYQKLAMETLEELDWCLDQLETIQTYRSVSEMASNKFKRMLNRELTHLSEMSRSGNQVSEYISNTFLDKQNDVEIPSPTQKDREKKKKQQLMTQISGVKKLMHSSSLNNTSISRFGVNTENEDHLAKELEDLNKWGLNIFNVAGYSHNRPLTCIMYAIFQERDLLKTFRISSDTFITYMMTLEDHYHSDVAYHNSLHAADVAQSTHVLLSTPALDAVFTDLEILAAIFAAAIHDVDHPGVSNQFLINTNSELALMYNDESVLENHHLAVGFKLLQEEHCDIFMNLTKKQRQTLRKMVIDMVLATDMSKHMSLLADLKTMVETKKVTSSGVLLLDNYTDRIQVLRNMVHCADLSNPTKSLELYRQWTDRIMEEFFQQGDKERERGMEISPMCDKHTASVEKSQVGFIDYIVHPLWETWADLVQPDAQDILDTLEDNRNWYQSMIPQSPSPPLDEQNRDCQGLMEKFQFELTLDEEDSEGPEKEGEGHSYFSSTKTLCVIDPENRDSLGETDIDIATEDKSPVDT", "experiment": "qHTS Assay for Inhibitors of PDE-IV (AID 607; active means well fitted activation curve with a large enough effect in the main read-out, with a control signal flat, not every such curve was filed as active)", "summary_of_the_method": "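Live HEK293 cells with a modified cyclic nucleotide-gated (CNG) channel report intracellular cAMP via membrane-potential dye fluorescence (ex 535/em 590 nm). Endogenous PDE-IV was targeted. Compounds were tested at up to 22.9 uM final; RO 20-1724 100 uM served as control.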"}, "[5]": {"experiment": "qHTS Assay for Lipid Storage Modulators (AID 1519; calls by dose curve)", "details": "Drosophila S3 cells, BODIPY lipid droplet/cell ratio, laser cytometry, cells loaded with oleic acid", "summary_of_the_method": "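Cells seeded at 5,000 per well were treated with compounds over a concentration series and loaded with oleic acid (400 uM, as added). Lipid droplet fluorescence (488 nm excitation, 500-530 nm channel) was read by laser-scanning cytometry and normalized to 20 uM Triacsin C.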"}, "[6]": {"target": "Ubiquitin carboxyl-terminal hydrolase 1 (Homo sapiens) (UniProt O94782)", "sequence (O94782 whole entry, looked up)": "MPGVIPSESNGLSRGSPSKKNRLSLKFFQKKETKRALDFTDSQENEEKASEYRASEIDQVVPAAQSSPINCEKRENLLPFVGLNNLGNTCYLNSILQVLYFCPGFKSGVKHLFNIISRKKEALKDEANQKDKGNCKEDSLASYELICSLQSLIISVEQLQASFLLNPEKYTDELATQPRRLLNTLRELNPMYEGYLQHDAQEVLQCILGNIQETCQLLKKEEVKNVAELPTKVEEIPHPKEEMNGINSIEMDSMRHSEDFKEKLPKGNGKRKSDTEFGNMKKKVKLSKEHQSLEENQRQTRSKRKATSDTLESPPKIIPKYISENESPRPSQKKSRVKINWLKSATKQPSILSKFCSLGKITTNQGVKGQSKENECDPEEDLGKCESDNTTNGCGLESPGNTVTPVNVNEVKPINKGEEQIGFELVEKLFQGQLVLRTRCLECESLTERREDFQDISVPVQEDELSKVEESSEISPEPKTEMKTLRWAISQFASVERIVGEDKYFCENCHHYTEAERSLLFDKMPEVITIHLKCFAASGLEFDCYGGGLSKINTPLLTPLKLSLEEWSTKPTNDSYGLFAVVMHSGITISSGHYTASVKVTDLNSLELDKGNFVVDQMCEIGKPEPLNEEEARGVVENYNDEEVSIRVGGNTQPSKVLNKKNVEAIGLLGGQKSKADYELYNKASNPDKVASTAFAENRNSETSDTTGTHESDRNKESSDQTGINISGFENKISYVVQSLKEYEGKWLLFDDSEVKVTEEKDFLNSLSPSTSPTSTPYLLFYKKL", "experiment": "Inhibitors of USP1/UAF1: Pilot qHTS (AID 504865);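 further: rhodamine fluorescence freed from ubiquitin-rhodamine substrate followed over time; top concentration of the series differs between compounds; nearly all actives have a fitted effect of over 35% in size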", "summary_of_the_method": "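USP1/UAF1 complex at 1 nM preincubated 15 min at room temperature with compound, then Ub-Rho substrate added at 150 nM final. Fluorescence (480/540 nm) read kinetically in 50 mM HEPES pH 7.8, 0.5 mM EDTA, 1 mM TCEP, 0.1 mg/ml BSA, 0.01% Tween-20.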"}, "[7]": {"target": "DNA dC->dU-editing enzyme APOBEC-3G (Homo sapiens) (UniProt Q9HC16)", "sequence (Q9HC16 whole entry, looked up)": "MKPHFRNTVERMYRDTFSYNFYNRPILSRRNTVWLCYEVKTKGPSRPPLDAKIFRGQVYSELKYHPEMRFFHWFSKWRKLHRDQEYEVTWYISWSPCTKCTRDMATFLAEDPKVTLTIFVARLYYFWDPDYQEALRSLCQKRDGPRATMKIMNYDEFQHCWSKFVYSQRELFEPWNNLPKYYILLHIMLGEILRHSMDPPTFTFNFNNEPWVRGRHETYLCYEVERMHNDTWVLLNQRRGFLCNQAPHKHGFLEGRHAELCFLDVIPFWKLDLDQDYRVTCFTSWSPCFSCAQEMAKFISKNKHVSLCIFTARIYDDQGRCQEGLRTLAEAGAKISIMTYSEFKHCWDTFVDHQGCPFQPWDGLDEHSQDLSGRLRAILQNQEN", "experiment": "qHTS for inhibitors of Vif-A3G interactions: Validation (AID 588379)", "summary_of_the_method": "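HeLa cells stably expressing Vif and A3G-eYFP, 700 cells/well, incubated overnight at 37 deg C, then exposed to compound overnight at 37 deg C. Inhibition of Vif-mediated degradation read as increased yellow fluorescence (Ex 488/Em 500-530) by laser-scanning cytometry.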"}, "[8]": {"target": "Glucocorticoid receptor (Homo sapiens) (UniProt P04150)", "experiment": "GR-EFC Redistribution (AID 451; calls by dose curve; further: potency means the concentration at half of the fitted maximal effect)", "details": "CHO-K1 GR-EFC translocation, beta-gal luminescence, 2 h", "summary_of_the_method": "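Translocation of GR-ED fusion to nuclear EA restores b-gal, read by luminescence after 1 h room-temperature detection. Engineered CHO-K1 biosensor cells, 1,000/well, exposed 2 h at 37 C to titrations up to 46 uM final.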"}, "[9]": {"experiment": "Counterscreen qHTS for small molecule stabilizers of the endoplasmic reticulum resident proteome: GLuc-NoTag assay (AID 1508627); further: potency means the concentration at half of the fitted maximal effect", "summary_of_the_method": "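Luminescence of Gaussia luciferase secreted into the medium (coelenterazine, 0.07x final, unlysed cells) was the read-out. Human SH-SY5Y neuroblastoma cells constitutively secreting untagged GLuc received compound for 19 h, then 100 nM thapsigargin for 4 h.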"}, "[10]": {"experiment": "Cell Viability qHTS for small molecule stabilizers of the endoplasmic reticulum resident proteome (AID 1508629);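 further: potency means the concentration at half of the fitted maximal effect; compound exposure about 46 h in total before the viability read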", "details": "cell viability counter-screen, 100 nM thapsigargin for final 4 h"}},
  "note": "Records with an inconclusive call do not appear. Where a call stands in place of a potency, no number is given. The source made the active and inactive calls. Unless noted, the call rests on the fitted dose curve; in most records, active means well fitted curve in the direction sought with a large enough effect; inconclusive means small, poorly fitted or top-dose-only effect, or another doubt; inactive means no such curve, though single readings can be large; an effect the other way counts as inactive or inconclusive.",
  "data": [
    {"compound": "COc1ccc2c(CCN)c[nH]c2c1", "values": [
      {"measurement": "Potency", "setting": "[1]", "result": "inactive"}
    ]},
    {"compound": "CC1(C)[C@@H](O)C[C@H]2[C@](C)(O)[C@@H]3CC[C@H]4[C@@H](O)[C@@]3(C[C@@H](O)[C@@]21O)C[C@@]4(C)O", "values": [
      {"measurement": "Potency", "setting": "[1]", "result": "inactive"}
    ]},
    {"compound": "CC(=O)O[C@@H]1CN2CCC1CC2", "values": [
      {"measurement": "Potency", "setting": "[2]", "result": "inactive"},
      {"measurement": "Potency", "setting": "[3]", "result": "> 46 µM (inactive)"},
      {"measurement": "Potency", "setting": "[4]", "result": "inactive"},
      {"measurement": "activity change, negative = inhibition", "setting": "[5]; at 57.5 µM (top of the series)", "result": "2.83% (inactive)"},
      {"measurement": "max response", "setting": "[5]; measured here: cell count channel max response", "result": -10.5, "unit": "%"},
      {"measurement": "max response", "setting": "[5]; measured here: lipid channel max response", "result": -8.98, "unit": "%"},
      {"measurement": "Potency", "setting": "[6]", "result": "inactive"},
      {"measurement": "Potency", "setting": "[7]", "result": "inactive"},
      {"measurement": "Potency", "setting": "[1]", "result": "inactive"}
    ]},
    {"compound": "CN1[C@@H]2CC[C@H]1CC(OC(c1ccc(F)cc1)c1ccc(F)cc1)C2", "note": "(some centres not stated)", "values": [
      {"measurement": "Potency", "setting": "[3]", "result": "> 46 µM (inactive)"},
      {"measurement": "Potency", "setting": "[8]", "result": "> 46 µM (inactive)"},
      {"measurement": "Potency", "setting": "[6]", "result": "inactive"},
      {"measurement": "Potency", "setting": "[7]", "result": "inactive"},
      {"measurement": "Potency", "setting": "[9]", "result": "44.7 µM (active)"},
      {"measurement": "Potency", "setting": "[10]", "result": "25.1 µM (active)"}
    ]}
  ]
}
